Laboratory results published in ChEMBL document CHEMBL1961873, “Compounds: GSK PKIS; Assays: Nanosyn kinase panel” (2012).
Several values for one entry are separate records, joined by “and”; a condition that tells them apart may be missing. Equal values may be shown once.

Biological target: Misshapen-like kinase 1 (Homo sapiens) (UniProt Q8N4C8)
Details: at 1 µM

Misshapen-like kinase 1 (Homo sapiens), sequence (Q8N4C8 whole entry, looked up): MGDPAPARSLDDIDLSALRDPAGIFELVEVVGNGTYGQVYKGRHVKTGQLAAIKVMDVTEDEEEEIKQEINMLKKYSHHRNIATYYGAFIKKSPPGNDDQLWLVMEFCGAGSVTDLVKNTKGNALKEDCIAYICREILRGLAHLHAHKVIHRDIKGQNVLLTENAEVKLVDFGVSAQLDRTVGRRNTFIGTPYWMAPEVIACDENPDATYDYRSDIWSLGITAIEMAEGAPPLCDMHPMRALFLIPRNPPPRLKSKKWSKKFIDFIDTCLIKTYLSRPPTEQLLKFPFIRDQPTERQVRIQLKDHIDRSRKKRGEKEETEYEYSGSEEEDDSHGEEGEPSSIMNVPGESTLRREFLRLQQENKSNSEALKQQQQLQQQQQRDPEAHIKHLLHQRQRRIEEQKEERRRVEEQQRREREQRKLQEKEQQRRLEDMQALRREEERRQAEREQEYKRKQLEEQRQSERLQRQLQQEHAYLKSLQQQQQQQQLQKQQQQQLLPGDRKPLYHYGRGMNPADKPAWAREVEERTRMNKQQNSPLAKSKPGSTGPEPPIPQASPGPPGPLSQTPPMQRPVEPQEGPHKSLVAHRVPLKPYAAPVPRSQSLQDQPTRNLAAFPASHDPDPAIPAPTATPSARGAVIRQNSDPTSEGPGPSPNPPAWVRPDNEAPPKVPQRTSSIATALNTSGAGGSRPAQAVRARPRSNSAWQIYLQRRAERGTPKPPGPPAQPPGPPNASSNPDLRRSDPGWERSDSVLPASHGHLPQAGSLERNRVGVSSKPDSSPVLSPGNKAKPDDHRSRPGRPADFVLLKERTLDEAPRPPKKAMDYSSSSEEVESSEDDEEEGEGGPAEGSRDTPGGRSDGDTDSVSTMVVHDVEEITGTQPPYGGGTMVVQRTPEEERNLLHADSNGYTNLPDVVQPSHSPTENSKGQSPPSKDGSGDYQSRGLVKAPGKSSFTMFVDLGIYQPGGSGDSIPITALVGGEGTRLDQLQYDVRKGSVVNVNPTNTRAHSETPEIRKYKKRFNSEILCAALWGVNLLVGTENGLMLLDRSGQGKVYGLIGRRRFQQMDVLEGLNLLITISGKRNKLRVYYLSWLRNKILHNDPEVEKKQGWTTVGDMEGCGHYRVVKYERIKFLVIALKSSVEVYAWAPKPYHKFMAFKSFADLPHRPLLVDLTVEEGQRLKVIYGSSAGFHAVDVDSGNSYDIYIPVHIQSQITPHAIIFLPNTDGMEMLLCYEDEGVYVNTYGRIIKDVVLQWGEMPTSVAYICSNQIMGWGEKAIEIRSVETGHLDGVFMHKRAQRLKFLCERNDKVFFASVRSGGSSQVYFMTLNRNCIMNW

| SMILES | inhibition |
| --- | --- |
| CNC(=O)c1cncc(/C=C/c2ccccc2C)c1 | 15.5% |
| CC(C)c1ccc(-c2cc(-c3c[nH]nc3-c3ccccn3)ccn2)cc1 | 37.6% |
| Fc1cccc(COc2ccc(Nc3ncncc3C#Cc3ccccc3)cc2Cl)c1 | 15.9% |
| NS(=O)(=O)c1ccc(N/N=C2\C(=O)Nc3cccc(CCc4ccncc4)c32)cc1 | 10.8% |
| CCn1c(-c2nonc2N)nc2cncc(C(=O)NCCNC)c21 | 10.8% |
| CS(=O)(=O)CCNCc1ccc(-c2ccc3ncnc(Nc4ccc(OCc5cccc(C(F)(F)F)c5)cc4)c3c2)o1 | 3.68% |
| Cc1cc(O)cc(C)c1/C=C/c1cncc(C(=O)OC(C)(C)C)c1 | 9.55% |
| O=C(O[C@H]1CN[C@H](C#Cc2cc3ncnc(Nc4ccc(OCc5cccc(F)c5)c(Cl)c4)c3s2)C1)N1CCOCC1 | 9.94% |
| c1ccc(-c2n[nH]cc2-c2ccnc(-c3ccc(OCCn4ccnc4)cc3)c2)nc1 | 79% |
| c1cnn2ncc(-c3ccnc(NCCCN4CCOCC4)n3)c2c1 | 12.1% |
| O=C(O[C@H]1CN[C@H](C#Cc2cc3ncnc(Nc4ccc5c(ccn5Cc5cc(F)ccc5F)c4)c3s2)C1)N1CCOCC1 | 5.37% |
| O=C(O[C@H]1CN[C@H](C#Cc2cc3ncnc(Nc4ccc5c(cnn5Cc5ccccc5)c4)c3s2)C1)N1CCOCC1 | 1.62% |
| COc1ccc(Nc2ncc(-c3ccccc3)o2)cc1OC | 35.5% |
| CC1=C(C(=O)Nc2ccc3[nH]nc(C)c3c2)C(c2ccc(C(F)(F)F)cc2)CC(=O)N1 (configuration not stated) | 4.08% |
| Cn1c(-c2nonc2N)nc2cnccc21 | 16.6% |
| CCS(=O)(=O)c1ccc(OC)c(Nc2ncc(-c3cccc(F)c3)o2)c1 | 16.1% |

| SMILES | inhibition |
| --- | --- |
| Cc1nnc(-c2cccc(-c3ccc(C(=O)NCC4CC4)cc3)c2)o1 | 14.7% |
| COc1cc2c(cc1Nc1nc(Nc3cccc(F)c3C(N)=O)c3cc[nH]c3n1)N(C(=O)CN1CCN(C(C)C)CC1)CC2 | 3.43% |
| COc1cc(N2CCN(C(C)C)CC2)ccc1Nc1nc(Nc2cccc(F)c2C(=O)O)c2cc[nH]c2n1 | 9.35% |
| NC(=O)c1ccc2c(-c3ccnc(NCCCO)n3)c(-c3ccc(F)cc3)nn2c1 | 35.5% |
| COc1ccccc1-c1cc(/C=C2\C(=O)Nc3ncc(Br)cc32)cc(Br)c1O | 13.3% |
| COC(=O)Nc1nc2ccc(Oc3ccc(NC(=O)Nc4cc(C(F)(F)F)ccc4F)cc3)cc2s1 | 6.19% |
| CN1CCC(C(=O)Nc2n[nH]c3nc(-c4ccc(O)cc4)c(Br)cc23)CC1 | 28.1% and 15.2% |
| CCOc1ccc2c(-c3ccnc(Nc4cc(OC)cc(C(F)(F)F)c4)n3)cnn2n1 | 6.36% |
| CC1=C(C(=O)Nc2ccc3[nH]ncc3c2)C(c2ccc(F)cc2)N=C(c2ccc(C(F)(F)F)nc2)N1 (configuration not stated) | 2.06% |
| Nc1ncnc2occ(-c3ccc(NC(=O)Nc4cc(C(F)(F)F)ccc4F)cc3)c12 | 19.9% and 2.27% |
| CCS(=O)(=O)c1ccc(OC)c(Nc2ncc(-c3cccc(C(C)=O)c3)o2)c1 | 8.97% |
| FC(F)(F)CNc1nccc(-c2cnn3ncccc23)n1 | 3.44% |
| CN(C)CCNC(=O)Nc1ccc(N(C)c2ccnc(Nc3ccc(CS(C)(=O)=O)cc3)n2)cc1 | 10.1% |
| Nc1nccc(-c2c(-c3ccc(F)cc3)ncn2C2CCNCC2)n1 | 6.74% and 17% |
| CN1CCC(n2cnc(-c3ccc(F)cc3)c2-c2ccnc(NCCO)n2)CC1 | 15.8% |

Biological target: T1, Serine/threonine-protein kinase 4 (Homo sapiens) (UniProt Q13043);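 note: mean inhibition of MST1, reported as part of the GSK PKIS dataset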
T1 sequence (whole entry): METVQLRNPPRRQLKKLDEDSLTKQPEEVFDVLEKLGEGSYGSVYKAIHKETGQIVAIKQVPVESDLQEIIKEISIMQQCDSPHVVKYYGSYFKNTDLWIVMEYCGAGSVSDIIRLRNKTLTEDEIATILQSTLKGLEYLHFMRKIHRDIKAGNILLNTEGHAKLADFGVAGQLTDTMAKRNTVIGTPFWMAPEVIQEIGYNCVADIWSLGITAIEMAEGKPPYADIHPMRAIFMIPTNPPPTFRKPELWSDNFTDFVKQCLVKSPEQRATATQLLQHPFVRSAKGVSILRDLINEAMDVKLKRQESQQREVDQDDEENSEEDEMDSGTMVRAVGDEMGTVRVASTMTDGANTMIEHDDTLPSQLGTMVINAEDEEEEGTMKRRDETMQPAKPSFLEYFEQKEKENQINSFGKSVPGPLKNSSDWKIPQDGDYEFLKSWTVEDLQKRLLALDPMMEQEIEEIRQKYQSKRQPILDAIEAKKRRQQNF
Details: at 0.1 µM

| SMILES | inhibition |
| --- | --- |
| CNC(=O)c1cncc(/C=C/c2ccccc2C)c1 | 9.28% |
| CC(C)c1ccc(-c2cc(-c3c[nH]nc3-c3ccccn3)ccn2)cc1 | 0.63% |
| Fc1cccc(COc2ccc(Nc3ncncc3C#Cc3ccccc3)cc2Cl)c1 | 6.89% |
| NS(=O)(=O)c1ccc(N/N=C2\C(=O)Nc3cccc(CCc4ccncc4)c32)cc1 | 31.3% |
| CCn1c(-c2nonc2N)nc2cncc(C(=O)NCCNC)c21 | 3.84% |
| CS(=O)(=O)CCNCc1ccc(-c2ccc3ncnc(Nc4ccc(OCc5cccc(C(F)(F)F)c5)cc4)c3c2)o1 | 3.43% |
| Cc1cc(O)cc(C)c1/C=C/c1cncc(C(=O)OC(C)(C)C)c1 | 3.56% |
| O=C(O[C@H]1CN[C@H](C#Cc2cc3ncnc(Nc4ccc(OCc5cccc(F)c5)c(Cl)c4)c3s2)C1)N1CCOCC1 | 4.18% |
| c1ccc(-c2n[nH]cc2-c2ccnc(-c3ccc(OCCn4ccnc4)cc3)c2)nc1 | -0.86% |
| c1cnn2ncc(-c3ccnc(NCCCN4CCOCC4)n3)c2c1 | 2.04% |
| O=C(O[C@H]1CN[C@H](C#Cc2cc3ncnc(Nc4ccc5c(ccn5Cc5cc(F)ccc5F)c4)c3s2)C1)N1CCOCC1 | 2.68% |
| O=C(O[C@H]1CN[C@H](C#Cc2cc3ncnc(Nc4ccc5c(cnn5Cc5ccccc5)c4)c3s2)C1)N1CCOCC1 | 2.4% |
| COc1ccc(Nc2ncc(-c3ccccc3)o2)cc1OC | 0.86% |
| CC1=C(C(=O)Nc2ccc3[nH]nc(C)c3c2)C(c2ccc(C(F)(F)F)cc2)CC(=O)N1 (configuration not stated) | 5.04% |
| Cn1c(-c2nonc2N)nc2cnccc21 | 3.91% |
| CCS(=O)(=O)c1ccc(OC)c(Nc2ncc(-c3cccc(F)c3)o2)c1 | 3.31% |

| SMILES | inhibition |
| --- | --- |
| Cc1nnc(-c2cccc(-c3ccc(C(=O)NCC4CC4)cc3)c2)o1 | 8.49% |
| COc1cc2c(cc1Nc1nc(Nc3cccc(F)c3C(N)=O)c3cc[nH]c3n1)N(C(=O)CN1CCN(C(C)C)CC1)CC2 | 0.17% |
| COc1cc(N2CCN(C(C)C)CC2)ccc1Nc1nc(Nc2cccc(F)c2C(=O)O)c2cc[nH]c2n1 | 5.23% |
| NC(=O)c1ccc2c(-c3ccnc(NCCCO)n3)c(-c3ccc(F)cc3)nn2c1 | 4.48% |
| COc1ccccc1-c1cc(/C=C2\C(=O)Nc3ncc(Br)cc32)cc(Br)c1O | 6.41% |
| COC(=O)Nc1nc2ccc(Oc3ccc(NC(=O)Nc4cc(C(F)(F)F)ccc4F)cc3)cc2s1 | -0.61% |
| CN1CCC(C(=O)Nc2n[nH]c3nc(-c4ccc(O)cc4)c(Br)cc23)CC1 | 6.69% and 1.72% |
| CCOc1ccc2c(-c3ccnc(Nc4cc(OC)cc(C(F)(F)F)c4)n3)cnn2n1 | 0.03% |
| CC1=C(C(=O)Nc2ccc3[nH]ncc3c2)C(c2ccc(F)cc2)N=C(c2ccc(C(F)(F)F)nc2)N1 (configuration not stated) | 2.29% |
| Nc1ncnc2occ(-c3ccc(NC(=O)Nc4cc(C(F)(F)F)ccc4F)cc3)c12 | 4.27% and -2.54% |
| CCS(=O)(=O)c1ccc(OC)c(Nc2ncc(-c3cccc(C(C)=O)c3)o2)c1 | 7.14% |
| FC(F)(F)CNc1nccc(-c2cnn3ncccc23)n1 | 3.65% |
| CN(C)CCNC(=O)Nc1ccc(N(C)c2ccnc(Nc3ccc(CS(C)(=O)=O)cc3)n2)cc1 | 6.4% |
| Nc1nccc(-c2c(-c3ccc(F)cc3)ncn2C2CCNCC2)n1 | -3.42% and 0.28% |
| CN1CCC(n2cnc(-c3ccc(F)cc3)c2-c2ccnc(NCCO)n2)CC1 | 7.06% |
